# Data from article PMC11006913.
# Substitutions are numbered along the chain they refer to.
# Molecular target: T1, SIX6 (Homo sapiens, UniProt O95475 114-200, T165P)
# T1 sequence: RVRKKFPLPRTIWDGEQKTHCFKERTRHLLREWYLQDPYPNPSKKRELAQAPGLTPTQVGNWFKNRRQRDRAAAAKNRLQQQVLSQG
# Experiment: PBM; 200 nM protein, PBS
# Conditions: dsDNA, one strand shown
row,Sequence,binding signal
1,AGATCCGC,"9.23 upbm affinity estimate (log intensity, higher = more binding, comparable within an allelic series)"
2,AAGGATCC,"9.15 upbm affinity estimate (log intensity, higher = more binding, comparable within an allelic series)"
3,ACCGGATC,"9.31 upbm affinity estimate (log intensity, higher = more binding, comparable within an allelic series)"
4,CCGTATCC,"9.24 upbm affinity estimate (log intensity, higher = more binding, comparable within an allelic series)"
5,GGGATCAC,"9.32 upbm affinity estimate (log intensity, higher = more binding, comparable within an allelic series)"
6,AGGGGATC,"9.22 upbm affinity estimate (log intensity, higher = more binding, comparable within an allelic series)"
7,CCCGATAC,"9.17 upbm affinity estimate (log intensity, higher = more binding, comparable within an allelic series)"
8,CCCCTATC,"9.29 upbm affinity estimate (log intensity, higher = more binding, comparable within an allelic series)"
9,CGGGTATC,"9.28 upbm affinity estimate (log intensity, higher = more binding, comparable within an allelic series)"
10,GGATACCC,"9.29 upbm affinity estimate (log intensity, higher = more binding, comparable within an allelic series)"
11,CGATCCGC,"9.21 upbm affinity estimate (log intensity, higher = more binding, comparable within an allelic series)"
12,CAGGATCA,"9.29 upbm affinity estimate (log intensity, higher = more binding, comparable within an allelic series)"
13,CCGGTATC,"9.21 upbm affinity estimate (log intensity, higher = more binding, comparable within an allelic series)"
14,ACGATCCG,"9.21 upbm affinity estimate (log intensity, higher = more binding, comparable within an allelic series)"
15,CCGATACC,"9.05 upbm affinity estimate (log intensity, higher = more binding, comparable within an allelic series)"
16,GAGGGATC,"9.26 upbm affinity estimate (log intensity, higher = more binding, comparable within an allelic series)"
17,GATACGCC,"9.27 upbm affinity estimate (log intensity, higher = more binding, comparable within an allelic series)"
18,CGATACGC,"9.24 upbm affinity estimate (log intensity, higher = more binding, comparable within an allelic series)"
19,CCGGATCG,"9.19 upbm affinity estimate (log intensity, higher = more binding, comparable within an allelic series)"
20,GATCCCCA,"9.34 upbm affinity estimate (log intensity, higher = more binding, comparable within an allelic series)"
21,CCGGATAC,"9.26 upbm affinity estimate (log intensity, higher = more binding, comparable within an allelic series)"

# Molecular target: T2, VENTX (Homo sapiens, UniProt O95231 78-163, Y115F)
# T2 sequence: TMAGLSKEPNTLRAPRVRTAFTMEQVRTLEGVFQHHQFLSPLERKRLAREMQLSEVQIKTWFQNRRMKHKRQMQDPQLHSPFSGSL
# Experiment: PBM; 200 nM protein, PBS
# Conditions: dsDNA, one strand shown
row,Sequence,binding signal
1,GTCGATTA,"10.9 upbm affinity estimate (log intensity, higher = more binding, comparable within an allelic series)"
2,ACCGATCA,"9.96 upbm affinity estimate (log intensity, higher = more binding, comparable within an allelic series)"
3,AAATCGGT,"9.94 upbm affinity estimate (log intensity, higher = more binding, comparable within an allelic series)"
4,AAATGGGT,"10.2 upbm affinity estimate (log intensity, higher = more binding, comparable within an allelic series)"
5,CCGATTTA,"9.97 upbm affinity estimate (log intensity, higher = more binding, comparable within an allelic series)"
6,CTAATCAC,"11.7 upbm affinity estimate (log intensity, higher = more binding, comparable within an allelic series)"
7,CGATTAGA,"10.8 upbm affinity estimate (log intensity, higher = more binding, comparable within an allelic series)"
8,ATCGATCA,"9.96 upbm affinity estimate (log intensity, higher = more binding, comparable within an allelic series)"
9,AATCGGTC,"10.1 upbm affinity estimate (log intensity, higher = more binding, comparable within an allelic series)"
10,AATCGATT,"10.7 upbm affinity estimate (log intensity, higher = more binding, comparable within an allelic series)"

# Molecular target: T3, PAX4 (Homo sapiens, UniProt O43316 9-242)
# T3 sequence: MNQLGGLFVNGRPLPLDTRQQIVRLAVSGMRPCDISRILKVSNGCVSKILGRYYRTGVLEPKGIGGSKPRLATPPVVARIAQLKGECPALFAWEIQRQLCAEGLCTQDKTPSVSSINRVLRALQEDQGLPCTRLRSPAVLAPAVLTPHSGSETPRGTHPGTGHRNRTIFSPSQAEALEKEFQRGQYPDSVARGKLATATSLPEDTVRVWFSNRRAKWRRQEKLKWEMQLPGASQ
# Experiment: PBM; 200 nM protein, PBS
# Conditions: dsDNA, one strand shown
row,Sequence,binding signal
1,CGTGTAAA,"10.4 upbm affinity estimate (log intensity, higher = more binding, comparable within an allelic series)"
2,ATCGATCG,"10.5 upbm affinity estimate (log intensity, higher = more binding, comparable within an allelic series)"
3,GATTTTCA,"10.7 upbm affinity estimate (log intensity, higher = more binding, comparable within an allelic series)"
4,ACGGATAA,"10.8 upbm affinity estimate (log intensity, higher = more binding, comparable within an allelic series)"
5,TCTTATCA,"10.6 upbm affinity estimate (log intensity, higher = more binding, comparable within an allelic series)"
6,TAGTCACA,"10.1 upbm affinity estimate (log intensity, higher = more binding, comparable within an allelic series)"
7,TCTGATCA,"10.5 upbm affinity estimate (log intensity, higher = more binding, comparable within an allelic series)"
8,AATCGTAT,"10.8 upbm affinity estimate (log intensity, higher = more binding, comparable within an allelic series)"
9,ATTTTTAC,"10.5 upbm affinity estimate (log intensity, higher = more binding, comparable within an allelic series)"

# Molecular target: T4, PAX4 (Homo sapiens, UniProt O43316 9-242, F177V)
# T4 sequence: T3 sequence with F169V
# Experiment: PBM; 200 nM protein, PBS
# Conditions: dsDNA, one strand shown
row,Sequence,binding signal
1,ATCGATCG,"10 upbm affinity estimate (log intensity, higher = more binding, comparable within an allelic series)"
2,ACGGATAA,"10.1 upbm affinity estimate (log intensity, higher = more binding, comparable within an allelic series)"
3,TCTGATCA,"9.89 upbm affinity estimate (log intensity, higher = more binding, comparable within an allelic series)"
4,AATCGTAT,"10.3 upbm affinity estimate (log intensity, higher = more binding, comparable within an allelic series)"

# Molecular target: T5, PAX4 (Homo sapiens, UniProt O43316 9-242, F177Y)
# T5 sequence: T3 sequence with F169Y
# Experiment: PBM; 200 nM protein, PBS
# Conditions: dsDNA, one strand shown
row,Sequence,binding signal
1,ATCGATCG,"10.1 upbm affinity estimate (log intensity, higher = more binding, comparable within an allelic series)"
2,ACGGATAA,"10.2 upbm affinity estimate (log intensity, higher = more binding, comparable within an allelic series)"
3,TCTGATCA,"9.94 upbm affinity estimate (log intensity, higher = more binding, comparable within an allelic series)"
